Outcome and AC50 data for five compounds are collected here from PubChem BioAssay (EPA / NIEHS).

Assay [1] deals with Paired box protein Pax-6 (Homo sapiens) (UniProt P26367). Briefly: ATG_Pax6_CIS: Attagene CIS-FACTORIAL HepG2 Assay for human Paired Box 6 (PAX6) (AID 2282956). The settings on record: HepG2 CIS-FACTORIAL PAX6 reporter transcription, RNA readout; actives raise or lower the signal. A digest of the protocol: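 Read-out is reporter transcript level, measured by RT-PCR with fluorescent primer extension and capillary electrophoresis after 24 h dosing of transfected HepG2 cells. Activity in either direction fitted relative to DMSO control.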

Assay [2] can be described thus: ATG_PXRE_CIS: Attagene CIS-FACTORIAL HepG2 Assay for human Pregnane X Receptor Element (PXRE) (AID 2282957). As to conditions: HepG2 Attagene CIS-FACTORIAL PXRE reporter, mRNA; actives raise or lower the signal. The procedure, abridged:
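Fluorescent capillary electrophoresis of amplified reporter cDNA gave the signal, collected 24 h after dosing HepG2 cells that held transfected cis-element reporter constructs.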

Assay [3] can be described thus: ATG_PPRE_CIS: Attagene CIS-FACTORIAL HepG2 Assay for human Peroxisome Proliferator-activated Response Element (PPRE) (AID 2282958). As to conditions: HepG2 PPRE cis-element reporter, Attagene transcription factor profiling; actives raise or lower the signal. The procedure, abridged:
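Transcript-level reporter induction in transfected HepG2 cells after 24 h chemical exposure, quantified by fluorescence from RT-PCR products separated by capillary electrophoresis.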

A short description of assay [4]: ATG_RORE_CIS: Attagene CIS-FACTORIAL HepG2 Assay for human RAR-related Orphan Receptor Element (RORE) (AID 2282959). The settings on record: HepG2 Attagene cis-factorial RORE reporter, mRNA; actives raise or lower the signal. A digest of the protocol: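 Multiplexed reporter assay measuring mRNA induction from a cis promoter element in transiently transfected HepG2 cells after 24 h treatment. Detection via RT-PCR and capillary electrophoresis fluorescence; DMSO serves as baseline.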

Assay [5] is described as follows: ATG_Sox_CIS: Attagene CIS-FACTORIAL HepG2 Assay for human SRY-box transcription factor (SOX) (AID 2282960). The settings on record: HepG2 Attagene cis-factorial SOX reporter, mRNA; actives raise or lower the signal. A digest of the protocol: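 Cells were transfected with reporter constructs under cis-regulatory promoters, then exposed to chemicals for 24 h. Reporter transcripts were quantified by fluorescence after RT-PCR and capillary electrophoresis; activity was fitted in both directions against DMSO.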

In assay [6] the target is Transcription factor Sp1 (Homo sapiens) (UniProt P08047). Briefly: ATG_Sp1_CIS: Attagene CIS-FACTORIAL HepG2 Assay for human Specificity Protein 1 (Sp1) (AID 2282961). As to conditions: HepG2 Sp1 cis-reporter transcription, actives raise or lower the signal. A digest of the protocol: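 Measures mRNA induction of an Sp1-linked reporter in HepG2 cells 24 h post-dosing. Multiplexed reporters read by RT-PCR and capillary electrophoresis; DMSO serves as negative control and baseline.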

Assay [7] in a line: ATG_SREBP_CIS: Attagene CIS-FACTORIAL HepG2 Assay for human Sterol Regulatory Element Binding (SREBP) (AID 2282962). As to conditions: HepG2 Attagene cis-factorial SREBP reporter, mRNA; actives raise or lower the signal. A digest of the protocol:
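Endogenous SREBP activity read as cis-element-driven reporter transcript in transiently transfected HepG2, 24 h post-dosing; quantified via RT-PCR plus capillary electrophoresis of fluorescent fragments. Gain or loss of signal fitted relative to DMSO baseline.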

For assay [8], the target named is Signal transducer and activator of transcription 3 (Homo sapiens) (UniProt P40763). Briefly: ATG_STAT3_CIS: Attagene CIS-FACTORIAL HepG2 Assay for human Signal Transducer and Activator of Transcription 3 (STAT3) (AID 2282963). The settings on record: HepG2, Attagene cis-factorial STAT3 reporter transcription; actives raise or lower the signal. The procedure, abridged: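 Readout: fluorescent reporter mRNA fragments resolved by capillary electrophoresis. Setup: HepG2 transfected with MRTUs reporting endogenous transcription-factor activity, dosed 24 h. Gain or loss of signal fitted bidirectionally against DMSO control.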

Assay [9] can be described thus: ATG_TA_CIS: Attagene CIS-FACTORIAL HepG2 Assay for human TA Basal Promoter (AID 2282964). The settings on record: HepG2 Attagene CIS-factorial TA basal promoter reporter; actives raise or lower the signal. A digest of the protocol: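 Transfected HepG2, 24 h compound exposure; RNA → RT-PCR → FAM primer extension → HpaI cut → CE fluorescence. Gain/loss-of-signal fitted against DMSO negative control. Background-control readout.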

Assay [10] is described as follows: ATG_TCF_b_cat_CIS: Attagene CIS-FACTORIAL HepG2 Assay for human T-Cell-Factor with beta-catenin (TCF/b-cat) (AID 2282965). As to conditions: HepG2 TCF/beta-catenin cis-reporter transcription, actives raise or lower the signal. A digest of the protocol: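 HepG2, transient MRTU transfection, cis-element-driven reporters (endogenous TFs). 24 h compound exposure. Readout: reporter mRNA by RT-PCR + 6-FAM primer extension, HpaI digest, capillary electrophoresis. Gain/loss fit vs DMSO baseline.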

Assay [11] is described as follows: ATG_TAL_CIS: Attagene CIS-FACTORIAL HepG2 Assay for human TAL Basal Promoter (AID 2282966).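 Further: background control endpoint measuring basal TAL promoter reporter mRNA not a specific factor.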 As to conditions: HepG2 Attagene cis-factorial TAL promoter reporter; actives raise or lower the signal. The procedure, abridged: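 Transiently transfected HepG2 (cis-regulated reporter units), 24 h treatment, mRNA read by fluorescent CE after RT-PCR; bidirectional fit, DMSO baseline.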

A short description of assay [12]: ATG_TGFb_CIS: Attagene CIS-FACTORIAL HepG2 Assay for human Transforming Growth Factor (TGF) (AID 2282967). As to conditions: HepG2 Attagene CIS TGFb reporter, mRNA transcription; actives raise or lower the signal. The procedure, abridged:
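Readout: fluorescently labeled reporter cDNA fragments resolved by capillary electrophoresis after RT-PCR. Transfected HepG2 cells dosed for 24 h; endogenous TF activity at TGFB1-linked cis element; gain or loss fitted relative to DMSO.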

For assay [13], the target named is X-box-binding protein 1 (Homo sapiens) (UniProt P17861). Briefly: ATG_Xbp1_CIS: Attagene CIS-FACTORIAL HepG2 Assay for human X-box Binding Protein 1 (XBP1) (AID 2282972). The settings on record: HepG2 XBP1 cis-element reporter, Attagene multiplex; actives raise or lower the signal. A digest of the protocol: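 Reporter transcripts were quantified by RT-PCR with fluorescent primer extension and capillary electrophoresis after 24 h chemical exposure. Cells: transiently transfected HepG2 carrying cis-regulated reporter constructs; data fitted bidirectionally relative to DMSO.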

Assay [14] concerns the target Estrogen-related receptor gamma (Homo sapiens) (UniProt P62508). The experiment in a line: ATG_ERRg_TRANS: Attagene TRANS-FACTORIAL HepG2 Assay for human Estrogen-Related Receptor gamma (ERRg) (AID 2282977; active means hit-call score of the fitted dose curve at least 0.9, where 1 is the maximum;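 further: hits increase reporter signal over DMSO so potencies reflect activators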). The settings on record: HepG2 Attagene TRANS reporter, ERRg transactivation. The procedure, abridged: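 Exogenous NR-Gal4 chimera activity was assessed in HepG2 cells bearing transfected GAL4-UAS reporters. After 24 h dosing, total RNA underwent RT-PCR, fluorescent primer extension and HpaI digestion before capillary electrophoresis, with gain of signal scored against DMSO.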

The target in assay [15] is Estrogen receptor (Homo sapiens) (UniProt P03372). Briefly: ATG_ERa_TRANS: Attagene TRANS-FACTORIAL HepG2 Assay for human Estrogen Receptor alpha (ERa) (AID 2282970; active means hit-call score of the fitted dose curve at least 0.9, where 1 is the maximum). The settings on record: HepG2 Attagene TRANS ERa GAL4 reporter, mRNA. The procedure, abridged: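 One of 30 multiplexed endpoints from a HepG2 TRANS system, this one reports ERa-Gal4-driven reporter mRNA. Transcripts were quantified 24 hours post-dosing by fluorescent RT-PCR and capillary electrophoresis, with activity scored as induction over DMSO.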

The nature of assay [16]: ATG_GAL4_TRANS: Attagene TRANS-FACTORIAL HepG2 Assay for GAL4 (Internal Marker) (AID 2282976; active means hit-call score of the fitted dose curve at least 0.9, where 1 is the maximum). As to conditions: HepG2 Attagene TRANS GAL4 internal marker reporter. The procedure, abridged:
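HepG2 cells transiently transfected with multiplexed GAL4-UAS reporter constructs were dosed for 24 h. Reporter mRNA was measured by RT-PCR, 6-FAM primer extension, HpaI digestion and capillary electrophoresis, and gain of signal was fitted relative to DMSO.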

Assay [17] in a line: ATG_VDRE_CIS: Attagene CIS-FACTORIAL HepG2 Assay for human Vitamin D Receptor Element (VDRE) (AID 2282968). As to conditions: HepG2 VDRE cis-reporter transcription, actives raise or lower the signal. The procedure, abridged: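 Transient MRTU transfection of HepG2, 24 h compound exposure. Readout: reporter transcripts via RT-PCR and capillary electrophoresis, fluorescence. Bidirectional fit vs DMSO.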

Assay [18] is described as follows: ATG_M_19_TRANS: Attagene TRANS-FACTORIAL HepG2 Assay for M19 Transcription Factor (Internal Marker) (AID 2282974; active means hit-call score of the fitted dose curve at least 0.9, where 1 is the maximum). The settings on record: HepG2 Attagene TRANS-FACTORIAL M19 internal marker reporter. The procedure, abridged: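 After transfection of HepG2 with GAL4-UAS-driven reporter constructs, cells are dosed for 24 h. Total RNA is reverse-transcribed, reporter sequences PCR-amplified and labelled, then HpaI-digested and sized by capillary electrophoresis.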

Results filed as inconclusive are left out. The source made the active and inactive calls. How the source made its calls, unless noted: active means hit-call score of the fitted dose curve at least 0.9, where 1 is the maximum; inactive means score below 0.9.

Transcription factor Sp1 (Homo sapiens), sequence (P08047 whole entry, looked up): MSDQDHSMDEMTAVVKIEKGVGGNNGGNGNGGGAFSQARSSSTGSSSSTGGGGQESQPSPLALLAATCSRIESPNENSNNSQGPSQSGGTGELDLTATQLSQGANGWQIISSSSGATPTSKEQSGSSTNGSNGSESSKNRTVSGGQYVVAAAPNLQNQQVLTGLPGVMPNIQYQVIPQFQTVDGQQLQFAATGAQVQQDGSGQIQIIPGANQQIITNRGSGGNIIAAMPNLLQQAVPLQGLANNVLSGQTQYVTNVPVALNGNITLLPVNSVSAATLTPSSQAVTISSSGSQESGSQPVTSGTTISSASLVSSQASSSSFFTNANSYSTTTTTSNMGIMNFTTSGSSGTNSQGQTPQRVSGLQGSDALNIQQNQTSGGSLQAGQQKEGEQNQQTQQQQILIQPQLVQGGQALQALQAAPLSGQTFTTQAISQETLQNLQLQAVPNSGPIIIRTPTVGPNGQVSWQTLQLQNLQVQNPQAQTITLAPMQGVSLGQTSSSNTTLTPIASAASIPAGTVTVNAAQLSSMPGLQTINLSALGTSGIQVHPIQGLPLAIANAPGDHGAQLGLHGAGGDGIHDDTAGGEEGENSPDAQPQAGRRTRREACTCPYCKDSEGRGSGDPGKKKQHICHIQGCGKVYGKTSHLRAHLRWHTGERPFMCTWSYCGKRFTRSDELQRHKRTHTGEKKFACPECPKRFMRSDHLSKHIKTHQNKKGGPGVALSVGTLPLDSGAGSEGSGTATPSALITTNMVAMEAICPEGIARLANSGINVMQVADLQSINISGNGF
Paired box protein Pax-6 (Homo sapiens), sequence (P26367 whole entry, looked up): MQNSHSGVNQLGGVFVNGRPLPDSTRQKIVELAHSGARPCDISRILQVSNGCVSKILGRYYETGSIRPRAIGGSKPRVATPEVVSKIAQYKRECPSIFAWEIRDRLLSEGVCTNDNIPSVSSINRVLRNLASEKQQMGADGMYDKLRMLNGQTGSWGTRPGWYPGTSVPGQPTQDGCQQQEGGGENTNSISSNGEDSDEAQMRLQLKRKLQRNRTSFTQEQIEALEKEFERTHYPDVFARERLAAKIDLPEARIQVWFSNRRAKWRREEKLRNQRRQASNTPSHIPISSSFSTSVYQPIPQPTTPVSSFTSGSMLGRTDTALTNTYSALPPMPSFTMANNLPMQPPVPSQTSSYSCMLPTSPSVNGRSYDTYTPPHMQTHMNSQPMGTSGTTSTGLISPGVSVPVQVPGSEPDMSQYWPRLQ
Signal transducer and activator of transcription 3 (Homo sapiens), sequence (P40763 whole entry, looked up, the tested form may be a part): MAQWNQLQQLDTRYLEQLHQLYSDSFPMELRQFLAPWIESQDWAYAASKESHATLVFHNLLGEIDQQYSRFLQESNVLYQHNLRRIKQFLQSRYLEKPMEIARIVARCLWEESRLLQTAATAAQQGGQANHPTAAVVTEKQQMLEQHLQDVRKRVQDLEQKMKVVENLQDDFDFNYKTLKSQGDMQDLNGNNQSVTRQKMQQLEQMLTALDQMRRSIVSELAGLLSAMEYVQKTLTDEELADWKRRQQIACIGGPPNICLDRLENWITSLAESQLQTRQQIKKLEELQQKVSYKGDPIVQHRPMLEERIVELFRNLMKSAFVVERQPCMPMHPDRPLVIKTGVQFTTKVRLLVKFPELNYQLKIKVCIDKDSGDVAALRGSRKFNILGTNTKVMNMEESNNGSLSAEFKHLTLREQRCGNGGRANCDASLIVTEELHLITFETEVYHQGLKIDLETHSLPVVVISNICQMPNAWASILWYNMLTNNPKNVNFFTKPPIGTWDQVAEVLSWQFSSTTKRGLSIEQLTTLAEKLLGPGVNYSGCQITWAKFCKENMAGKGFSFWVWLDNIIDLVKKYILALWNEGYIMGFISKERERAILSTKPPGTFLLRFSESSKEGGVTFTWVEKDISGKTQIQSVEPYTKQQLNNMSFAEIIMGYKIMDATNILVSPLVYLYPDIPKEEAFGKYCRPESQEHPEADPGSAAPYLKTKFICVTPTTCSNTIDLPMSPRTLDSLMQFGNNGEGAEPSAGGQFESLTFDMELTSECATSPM
X-box-binding protein 1 (Homo sapiens), sequence (P17861 whole entry, looked up): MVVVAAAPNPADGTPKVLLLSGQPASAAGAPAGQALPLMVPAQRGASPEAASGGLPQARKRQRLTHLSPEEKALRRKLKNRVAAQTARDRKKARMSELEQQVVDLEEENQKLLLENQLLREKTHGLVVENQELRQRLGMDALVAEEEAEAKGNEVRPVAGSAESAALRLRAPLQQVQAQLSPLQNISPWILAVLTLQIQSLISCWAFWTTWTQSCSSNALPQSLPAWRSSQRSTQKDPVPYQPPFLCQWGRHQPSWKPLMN
Estrogen receptor (Homo sapiens), sequence (P03372 whole entry, looked up, the tested form may be a part): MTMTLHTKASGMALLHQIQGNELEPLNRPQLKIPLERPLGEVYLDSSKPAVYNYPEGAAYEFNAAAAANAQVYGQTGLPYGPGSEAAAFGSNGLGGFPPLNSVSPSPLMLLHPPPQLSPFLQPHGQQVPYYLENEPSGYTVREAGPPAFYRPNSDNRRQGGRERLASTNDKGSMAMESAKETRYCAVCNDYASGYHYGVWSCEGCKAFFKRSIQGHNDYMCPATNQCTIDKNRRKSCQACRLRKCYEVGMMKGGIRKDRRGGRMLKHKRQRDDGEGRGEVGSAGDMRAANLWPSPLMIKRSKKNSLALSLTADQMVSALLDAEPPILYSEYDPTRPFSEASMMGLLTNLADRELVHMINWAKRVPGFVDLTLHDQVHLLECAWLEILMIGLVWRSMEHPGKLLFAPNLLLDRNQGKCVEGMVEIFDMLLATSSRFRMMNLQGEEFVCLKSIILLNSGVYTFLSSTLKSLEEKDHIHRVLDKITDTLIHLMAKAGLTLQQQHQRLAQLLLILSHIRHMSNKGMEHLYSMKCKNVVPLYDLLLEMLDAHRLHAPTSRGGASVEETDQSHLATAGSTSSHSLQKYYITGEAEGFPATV
Estrogen-related receptor gamma (Homo sapiens), sequence (P62508 whole entry, looked up, the tested form may be a part): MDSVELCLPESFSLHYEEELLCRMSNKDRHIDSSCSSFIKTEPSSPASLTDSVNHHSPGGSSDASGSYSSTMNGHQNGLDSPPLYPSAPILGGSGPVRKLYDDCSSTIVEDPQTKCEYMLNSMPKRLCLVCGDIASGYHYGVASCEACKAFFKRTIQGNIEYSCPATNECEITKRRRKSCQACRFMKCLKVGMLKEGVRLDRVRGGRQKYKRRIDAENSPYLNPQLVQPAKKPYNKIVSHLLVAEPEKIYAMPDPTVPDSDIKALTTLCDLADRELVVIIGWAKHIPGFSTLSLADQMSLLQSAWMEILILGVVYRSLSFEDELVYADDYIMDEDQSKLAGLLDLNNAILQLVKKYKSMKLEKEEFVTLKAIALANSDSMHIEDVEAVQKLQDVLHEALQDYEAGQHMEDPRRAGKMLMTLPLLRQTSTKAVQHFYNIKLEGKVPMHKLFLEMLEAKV

The term AC50 denotes the midpoint of the concentration-response curve, whichever way the signal moves. As to `CCCCCCC#CC(=O)OC`, the call in [1], in assay [3], in assay [4], in [5], in assay [6] and in [7] was inactive. Besides, the call in assay [8], in assay [9], in [10], in assay [11], in [12] and in assay [13] was inactive. For the same compound, the compound was classed as inactive in assay [14]. Further, in assay [2], the concentration at half-maximal activity (AC50) is 30.5 µM (active).
For the compound `O=C(OCc1ccccc1)C(=O)OCc1ccccc1`, the compound was classed as inactive in assay [1], in assay [2], in assay [3], in [4], in assay [5] and in assay [6]. Besides, the compound was called inactive in assay [7], in assay [8], in assay [9], in assay [10], in assay [11] and in assay [12]. The outcome in [15], in assay [13] and in [16] was inactive.
Regarding `O=c1oc(=O)c2cc3c(=O)oc(=O)c3cc12`, the result in assay [1], in assay [2], in [3], in assay [4], in assay [5] and in assay [6] was inactive. The result in [7], in assay [8], in [9], in [10], in assay [11] and in assay [12] was inactive. The call in assay [17], in assay [18] and in assay [14] was inactive.
For `COc1ccnc(CS(=O)c2nc3cc(OC(F)F)ccc3[nH]2)c1OC` (stereo unspecified), the call in assay [1], in [3], in assay [4], in assay [5], in [6] and in assay [7] was inactive. Besides, the result in assay [8], in assay [9], in assay [10], in assay [11], in assay [12] and in assay [13] was inactive. In addition, in assay [2], the AC50 is 8.07 µM (active).
As to `O=Cc1ccc(Cl)c([N+](=O)[O-])c1`, the AC50 in [1] was 91.2 µM (active); in [2], 67.5 µM (active); in assay [5], 109 µM (active); in assay [6] it was 146 µM (active); in [7], 137 µM (active); in assay [10], 65.1 µM (active). In assay [13], the AC50 was 149 µM (active). In addition, the compound was classed as inactive in [3], in [4], in [8], in [9], in assay [11] and in assay [12]. The compound was called inactive in assay [15].
